Results on seven compounds are retold here after PubChem BioAssay (Tox21).

The nature of assay [1]: Nuclear factor erythroid 2-related factor 2/antioxidant responsive element (Nrf2/ARE) small molecule agonists: qHTS cell viability counter screen in human keratinocytes (AID 1919968; active = well fitted curve in the direction sought with a large enough effect in the repeat runs; an effect the other way counts as inactive or inconclusive; note: nearly all actives have a fitted effect of over 55% in size). The method, boiled down: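 Measured as CellTiter-Fluor fluorescence, this readout tracks cytotoxicity in the same wells as the ARE-luciferase screen. HaCaT reporter cells (1,500/well) received compounds after a 5 h pre-incubation and were exposed for 23 h.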
Background: qHTS replaces the single test concentration by a dilution series.

Assay [2] is described as follows: Nuclear factor erythroid 2-related factor 2/antioxidant responsive element (Nrf2/ARE) small molecule agonists: luciferase reporter gene qHTS assay in human keratinocytes (AID 1919969; note: nearly all actives have a fitted effect of over 35% in size). (In general: In a reporter assay the amount or activity of a reporter protein is the signal.)
Assay [3] has as its target Gonadotropin-releasing hormone receptor (Homo sapiens) (UniProt P30968). The experiment in a line: Human gonadotropin-releasing hormone receptor (GnRHR) small molecule agonists, calcium flux assay in GnRHR-HEK293 cells (AID 1920063). Note: nearly all actives have a fitted effect of over 35% in size. The method, boiled down:
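Fluorescence kinetics (480 nm excitation, 540 nm emission; 3 min, 1 s steps) report calcium mobilisation in human GnRHR-HEK293 cells in agonist mode. Dye incubation: 1 h, 37 C.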

The target of assay [4] is KiSS-1 receptor (Homo sapiens) (UniProt Q969F8). The experiment in a line: Human kisspeptin (KISS1R) small molecule agonists, calcium flux assay in KISS1R-HEK293 cells (AID 1920064; active = well fitted curve in the direction sought with a large enough effect in the repeat runs; an effect the other way counts as inactive or inconclusive). The method, boiled down:
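Measures KISS1R agonism through calcium-sensitive dye fluorescence in stably transfected HEK293 cells, read for 3 min after pin-tool compound delivery; 15-point titrations in triplicate.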

A short description of assay [5]: G protein-coupled receptor (GPCR) small molecule agonists, calcium flux assay: HEK293 wild type cell line counter screen (AID 1920065). The method, boiled down: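 Readout: fluorescence at 480 nm excitation/540 nm emission, sampled at 1 s intervals for 3 min. Cells had been cultured 18 h, then dye-loaded 1 h at 37 C before compound or ATP addition.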
Assay [6] can be described thus: p53 small molecule agonists, cell-based qHTS assay with human liver microsomes (AID 1963577). The method in brief:
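p53RE-bla reporter cells were pre-incubated 5 h at 37 C, then treated with compounds plus human liver microsomes (0.5 mg/mL final) and NADPH (0.5 mg/mL final) for 16 h at 37 C. Beta-lactamase activity was read by LiveBLAzer fluorescence after 2 h at room temperature.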

The nature of assay [7]: p53 small molecule agonists, cell-based qHTS assay with rat liver microsomes (AID 1963578). The method, boiled down: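 p53RE-bla cells were exposed to compounds together with rat liver microsomes (0.5 mg/mL final) and NADPH (0.5 mg/mL final) for 16 h at 37 C, then read by LiveBLAzer beta-lactamase fluorescence after 2 h at room temperature.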
Assay [8] can be described thus: p53 small molecule agonists, cell-based qHTS assay with human liver microsomes: qHTS cell viability counter screen (AID 1963579). Note: nearly all actives have a fitted effect of over 45% in size. The method, boiled down:
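p53RE-bla cells (4,000/well) were pre-incubated 5 h at 37 C, then given compounds in DMSO plus human liver microsomes (0.5 mg/mL final) and NADPH (0.5 mg/mL final) for 16 h at 37 C. Viability was read by CellTiter-Glo luminescence.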

Assay [9] can be described thus: p53 small molecule agonists, cell-based qHTS assay with rat liver microsomes: qHTS cell viability counter screen (AID 1963580). Note: nearly all actives have a fitted effect of over 45% in size. The method in brief: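 Viability is assessed in parallel with the p53 reporter read: HCT-116 p53RE-bla cells receive compounds plus rat microsomes and NADPH (0.5 mg/mL final apiece), incubate 16 h at 37 C, and then CellTiter-Glo luminescence is recorded.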

Assay [10] in a line: p53 small molecule agonists, cell-based qHTS assay (AID 1963582; active = well fitted activation curve with a large enough effect in the signal ratio in the repeat runs, not every such curve was filed as active; the % refers to the signal ratio). The method in brief: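 Compounds are pin-transferred in DMSO onto p53RE-bla cells and incubated 16 h at 37 C. The B/G FRET beta-lactamase substrate is then applied for 2 h at RT and fluorescence recorded.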
In assay [11] the target is 5-hydroxytryptamine receptor 2A (Homo sapiens) (UniProt P28223). The experiment in a line: 5-hydroxytryptamine receptor 2A (HTR2A) small molecule antagonists, cell-based qHTS assay (AID 1963586). Note: nearly all actives have a fitted effect of over 45% in size. The method, boiled down:
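Antagonist-mode intracellular calcium assay: DOI (4 nM) added after 5 min compound pre-incubation at room temperature to dye-loaded HTR2A-CHO cells. Fluorescence followed for 3 min, sampled every second.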

Assay [12] has the same target. The experiment in a line: 5-hydroxytryptamine receptor 2A (HTR2A) small molecule agonists, cell-based qHTS assay (AID 1963587). Note: nearly all actives have a fitted effect of over 30% in size. The method, boiled down: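 CHO cells stably expressing human HTR2A, plated 18 h, loaded with calcium dye 1 h at 37 C. Agonist mode: compounds added and intracellular calcium fluorescence recorded kinetically for 2 min at 1 sec intervals.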

Assay [13] concerns the target Muscarinic acetylcholine receptor M1 (Homo sapiens) (UniProt P11229). The experiment in a line: Cholinergic receptor muscarinic 1 (CHRM1) small molecule antagonists, cell-based qHTS assay (AID 1963588). Note: nearly all actives have a fitted effect of over 40% in size. The method, boiled down:
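CHRM1-CHO calcium-flux assay, antagonist mode. Cells were seeded 18 h, dye-loaded 1 h at 37 C and given compound for 5 min at RT, then acetylcholine was added at 50nM. FDSS fluorescence was read 3 min; 15 concentrations, three runs.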

The target is the same in assay [14]. As to the kind of experiment: Cholinergic receptor muscarinic 1 (CHRM1) small molecule agonists, cell-based qHTS assay (AID 1963589). Note: nearly all actives have a fitted effect of over 35% in size. The method in brief:
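Each compound was tested at 15 concentrations across three independent runs on dye-loaded CHO cells stably expressing human CHRM1, reading intracellular calcium fluorescence kinetically at 1 sec intervals.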

Assay [15] has as its target Beta-2 adrenergic receptor (Homo sapiens) (UniProt P07550). The experiment in a line: Adrenergic beta2 receptor (ADRB2) small molecule antagonists, cell-based qHTS assay (AID 1963592). Note: series mostly up to about 92 µM; nearly all actives have a fitted effect of over 50% in size. The method, boiled down: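 Cells (CHO, stable ADRB2 overexpression) incubated 18-20hr at 37C; compounds added from DMSO; agonist mix (1nM isoproterenol, 100uM IBMX, 25uM Ro-20-1724) added; 0.5hr RT; d2-cAMP and anti-cAMP-cryptate added; 1hr RT; 665/615 nm read.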

The target of assay [16] is D(2) dopamine receptor (Homo sapiens) (UniProt P14416). As to the kind of experiment: Dopamine D2 receptor (DRD2) small molecule agonists, cell-based qHTS assay (AID 1963594). Note: nearly all actives have a fitted effect of over 35% in size. The method, boiled down: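 HEK293 cells stably expressing human DRD2, pre-treated with PDE inhibitor Ro20-1724 (0.1 mM final) and compound 10 min at room temperature, then stimulated with NKH477 (200nM […]) for 30 min. cAMP read by HTRF (665/620 nm).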

Assay [17] has the same target. As to the kind of experiment: Dopamine D2 receptor (DRD2) small molecule antagonists, cell-based qHTS assay (AID 1963595; active = well fitted inhibition curve with a large enough effect in the signal ratio in the repeat runs, with a control signal flat; the % refers to the signal ratio; note: potency is the fitted concentration of half-maximal effect). The method, boiled down:
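HEK293 cells stably expressing DRD2, preincubated with 0.1 mM Ro20-1724 and compounds 10 min, were stimulated with 200 nM NKH477 plus 12 nM quinpirole for 30 min at room temperature; cAMP measured by HTRF (665/620 nm).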

Assay [18] in a line: cAMP Responsive Elements (CRE) small molecule antagonists, cell-based qHTS assay (AID 1963591; active = well fitted inhibition curve with a large enough effect in the signal ratio in the repeat runs, not every such curve was filed as active; the % refers to the signal ratio). The method in brief: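 Inhibition of NKH477-driven (0.25 uM final) CRE-beta-lactamase signal in HEK293T cells, 3 h compound exposure at 37 °C, detected by FRET substrate fluorescence.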
The nature of assay [19]: cAMP Responsive Elements (CRE) small molecule agonists, cell-based qHTS assay (AID 1963590). The method in brief: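 Cell line: CRE-bla HEK 293T; medium DMEM/10% dialyzed FBS/0.1 mM NEAA/1 mM pyruvate/25 mM HEPES; 3 h compound exposure; beta-lactamase FRET readout after 2 h substrate loading at RT.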
For assay [20], the target named is Beta-2 adrenergic receptor (Homo sapiens) (UniProt P07550). The experiment in a line: Adrenergic beta2 receptor (ADRB2) small molecule agonists, cell-based qHTS assay (AID 1963593).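 Note: CHO cells stably overexpressing human ADRB2.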 The method, boiled down:
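CHO cells stably over-expressing ADRB2 were plated overnight at 37C, then dosed with compounds plus a stimulation mix containing 100uM IBMX and 25uM Ro-20-1724 for 0.5hr at room temperature. cAMP was measured by HTRF competition, 1hr.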

Each structure is given as a SMILES string. Unmarked numbers belong to inactive results. Records with an inconclusive call do not appear. The source made the active and inactive calls. Unless noted, calls come from the whole dose curve.

Sequence of 5-hydroxytryptamine receptor 2A (Homo sapiens) (P28223 whole entry, looked up): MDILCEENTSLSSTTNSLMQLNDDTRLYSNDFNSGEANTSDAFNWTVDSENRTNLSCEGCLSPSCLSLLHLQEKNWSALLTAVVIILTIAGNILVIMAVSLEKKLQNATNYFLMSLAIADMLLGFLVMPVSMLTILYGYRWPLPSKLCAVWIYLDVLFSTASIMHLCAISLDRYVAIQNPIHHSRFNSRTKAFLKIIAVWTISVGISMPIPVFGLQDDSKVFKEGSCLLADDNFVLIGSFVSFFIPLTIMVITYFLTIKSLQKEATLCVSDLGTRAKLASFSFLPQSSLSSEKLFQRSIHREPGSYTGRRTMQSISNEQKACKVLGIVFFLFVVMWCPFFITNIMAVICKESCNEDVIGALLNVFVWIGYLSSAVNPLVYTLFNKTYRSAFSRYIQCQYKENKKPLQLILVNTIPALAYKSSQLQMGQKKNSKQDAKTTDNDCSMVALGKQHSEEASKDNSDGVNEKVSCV
Sequence of Gonadotropin-releasing hormone receptor (Homo sapiens) (P30968 whole entry, looked up): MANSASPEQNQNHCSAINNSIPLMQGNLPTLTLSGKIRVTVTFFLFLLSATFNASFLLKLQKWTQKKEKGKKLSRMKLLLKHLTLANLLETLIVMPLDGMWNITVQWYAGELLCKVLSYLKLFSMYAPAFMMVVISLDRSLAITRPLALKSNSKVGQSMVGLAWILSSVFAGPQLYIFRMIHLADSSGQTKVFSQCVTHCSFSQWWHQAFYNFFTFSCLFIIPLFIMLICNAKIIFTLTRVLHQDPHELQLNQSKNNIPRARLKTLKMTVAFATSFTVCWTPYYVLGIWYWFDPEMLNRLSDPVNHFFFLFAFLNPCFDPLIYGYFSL
Sequence of KiSS-1 receptor (Homo sapiens) (Q969F8 whole entry, looked up): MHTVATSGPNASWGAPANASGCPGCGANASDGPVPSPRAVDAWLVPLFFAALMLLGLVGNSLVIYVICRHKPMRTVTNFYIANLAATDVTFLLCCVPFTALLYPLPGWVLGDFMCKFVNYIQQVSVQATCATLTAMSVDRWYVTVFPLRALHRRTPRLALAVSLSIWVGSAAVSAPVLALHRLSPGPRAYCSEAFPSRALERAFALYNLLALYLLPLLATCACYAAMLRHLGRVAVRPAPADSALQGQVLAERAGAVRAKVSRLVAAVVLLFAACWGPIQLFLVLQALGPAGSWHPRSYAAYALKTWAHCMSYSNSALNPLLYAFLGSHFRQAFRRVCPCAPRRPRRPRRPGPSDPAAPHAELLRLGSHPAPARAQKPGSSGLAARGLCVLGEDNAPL
Sequence of D(2) dopamine receptor (Homo sapiens) (P14416 whole entry, looked up): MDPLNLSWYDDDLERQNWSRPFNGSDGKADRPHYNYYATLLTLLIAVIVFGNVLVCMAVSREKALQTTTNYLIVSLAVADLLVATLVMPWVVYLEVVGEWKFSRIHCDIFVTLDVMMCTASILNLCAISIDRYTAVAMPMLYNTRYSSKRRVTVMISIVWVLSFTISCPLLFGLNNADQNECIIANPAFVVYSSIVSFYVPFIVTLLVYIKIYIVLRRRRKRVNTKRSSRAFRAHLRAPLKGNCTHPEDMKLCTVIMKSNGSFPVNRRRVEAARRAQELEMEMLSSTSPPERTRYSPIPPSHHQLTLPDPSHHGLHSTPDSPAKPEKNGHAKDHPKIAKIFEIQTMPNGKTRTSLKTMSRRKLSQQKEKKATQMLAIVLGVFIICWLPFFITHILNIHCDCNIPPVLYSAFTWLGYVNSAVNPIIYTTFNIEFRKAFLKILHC
Sequence of Beta-2 adrenergic receptor (Homo sapiens) (P07550 whole entry, looked up): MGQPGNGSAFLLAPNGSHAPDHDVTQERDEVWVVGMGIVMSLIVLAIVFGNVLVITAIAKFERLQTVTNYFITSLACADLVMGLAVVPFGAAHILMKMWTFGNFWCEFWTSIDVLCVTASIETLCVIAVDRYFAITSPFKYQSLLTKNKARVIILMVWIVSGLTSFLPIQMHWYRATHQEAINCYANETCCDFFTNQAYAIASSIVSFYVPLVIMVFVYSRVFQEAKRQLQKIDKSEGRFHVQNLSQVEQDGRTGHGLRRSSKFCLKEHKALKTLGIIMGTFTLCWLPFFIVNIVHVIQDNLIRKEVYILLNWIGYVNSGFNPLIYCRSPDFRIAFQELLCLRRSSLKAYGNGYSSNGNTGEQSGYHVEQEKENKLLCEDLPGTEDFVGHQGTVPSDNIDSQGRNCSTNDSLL
Sequence of Muscarinic acetylcholine receptor M1 (Homo sapiens) (P11229 whole entry, looked up): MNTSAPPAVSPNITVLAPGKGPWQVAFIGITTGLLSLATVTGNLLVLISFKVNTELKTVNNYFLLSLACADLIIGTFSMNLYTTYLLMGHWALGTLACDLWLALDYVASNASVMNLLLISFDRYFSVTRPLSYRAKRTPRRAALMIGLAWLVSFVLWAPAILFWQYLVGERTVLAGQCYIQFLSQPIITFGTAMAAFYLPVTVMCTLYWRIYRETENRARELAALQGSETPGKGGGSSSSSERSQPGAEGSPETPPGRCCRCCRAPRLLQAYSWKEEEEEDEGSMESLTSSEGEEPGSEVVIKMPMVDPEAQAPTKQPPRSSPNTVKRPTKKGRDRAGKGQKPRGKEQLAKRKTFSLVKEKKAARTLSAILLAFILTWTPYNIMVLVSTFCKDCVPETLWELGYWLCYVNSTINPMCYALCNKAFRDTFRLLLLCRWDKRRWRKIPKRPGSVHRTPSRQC

For `O=[N+]([O-])c1ccc2[nH]ncc2c1`, the Potency entry in [1], in assay [2], in [3], in assay [6], in assay [7] and in assay [8] was “inactive” in each case. For the same compound, the Potency result in assay [9], in assay [10], in assay [11], in assay [12], in [13] and in assay [14] was “inactive” each time. In addition, the Potency entry in [15], in assay [16] and in assay [17] was “inactive” in each case. Moreover, the result in assay [4] and in assay [5] was inactive.

Regarding `CCn1c2ccccc2c2cc([N+](=O)[O-])ccc21`, the Potency result in assay [1], in assay [2], in assay [3], in [6], in assay [7] and in assay [8] was “inactive” throughout. Besides, the Potency entry in assay [9], in assay [10], in assay [11], in [12], in assay [13] and in assay [18] was “inactive” throughout. Further, the Potency result in assay [16] and in assay [17] was “inactive” throughout. Further, the outcome in assay [4] and in assay [5] was inactive.

As to `Cn1cccc1`, the Potency entry in assay [1], in [2], in [3], in assay [6], in assay [7] and in assay [8] was “inactive” in each case. Also, the Potency result in [9], in assay [10], in assay [11], in assay [12], in assay [19] and in [18] was “inactive” in each case. For the same compound, the Potency result in assay [16] is “inactive”. Besides, the result in assay [4] and in [5] was inactive.

`O=C(O)Cc1cn(-c2ccccc2)nc1-c1ccc(Cl)cc1`: the Potency result in [1], in [2], in [3], in [6], in assay [7] and in assay [8] was “inactive” in each case. The Potency result in assay [9], in [10], in [11], in assay [12], in assay [13] and in assay [14] was “inactive” each time. Besides, the Potency entry in [15], in assay [20], in [16] and in assay [17] was “inactive” in each case. For the same compound, the outcome in assay [4] and in assay [5] was inactive.

Regarding `CCNC(=O)C1CC(C)CCC1C(C)C` (centres undefined), the Potency result in [1], in assay [2], in [3], in assay [6], in assay [7] and in [8] was “inactive” in each case. Further, the Potency result in assay [9], in assay [10], in assay [11], in [12], in [13] and in assay [14] was “inactive” in each case. Further, the Potency result in assay [15], in assay [16] and in assay [17] was “inactive” in each case. The outcome in assay [4] and in [5] was inactive.

With `CCOC(=O)NNc1ccc(N(CC)CC(C)O)nn1` (centres undefined), the Potency result in assay [1], in assay [2], in [3], in [6], in assay [7] and in [8] was “inactive” in each case. Further, the Potency entry in assay [9], in [10], in assay [11], in assay [12], in [13] and in assay [19] was “inactive” each time. In addition, the Potency entry in assay [18], in assay [15], in assay [20], in assay [16] and in assay [17] was “inactive” in each case. The result in assay [4] and in assay [5] was inactive.

For the compound `CC(COc1ccccc1)NC(C)C(O)c1ccc(O)cc1` (centres undefined), the Potency result in [1], in [2], in assay [3], in assay [6], in assay [7] and in assay [8] was “inactive” each time. Further, the Potency entry in assay [9], in [10], in assay [12], in [13], in [14] and in [19] was “inactive” in each case. Further, the Potency entry in assay [18] and in [15] was “inactive” in each case. The result in [4] and in assay [5] was inactive. Also, in [17], the Potency was 23.7 µM (active).
